These results are taken from publication PMC7819943, “Rice protein-binding microarrays: a tool to detect cis-acting elements near promoter regions in rice”.

Whole data set: some 39,000 sequences, median “fluorescence intensity (a.u.)” near 4,300, cut for the highest 2% near 39,000. Shown is part of a subset that was picked to be rich in the highest values.

This test addresses T1, OsSMF1 (Oryza sativa, UniProt Q6ZLB0 1-436).
T1 sequence: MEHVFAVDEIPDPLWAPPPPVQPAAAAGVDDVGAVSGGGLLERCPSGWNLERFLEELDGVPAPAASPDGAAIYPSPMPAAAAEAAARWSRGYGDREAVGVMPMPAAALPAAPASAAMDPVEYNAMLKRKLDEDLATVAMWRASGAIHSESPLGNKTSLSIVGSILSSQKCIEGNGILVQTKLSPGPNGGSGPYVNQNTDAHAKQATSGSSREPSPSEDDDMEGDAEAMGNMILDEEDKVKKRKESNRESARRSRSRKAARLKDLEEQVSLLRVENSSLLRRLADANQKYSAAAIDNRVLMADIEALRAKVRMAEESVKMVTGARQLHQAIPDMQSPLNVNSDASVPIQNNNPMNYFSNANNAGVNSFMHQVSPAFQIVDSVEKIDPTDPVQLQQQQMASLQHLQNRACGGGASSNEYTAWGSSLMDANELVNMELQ
The test can be described thus: protein-binding microarray (RPBM); PBS, 2% BSA, 51.3 ng/ul salmon testes DNA, 50 uM zinc acetate, 200 nM TF, 25 C, 1 h; high values mean tight binding. Conditions: protein: recombinant; tags: N-terminal polyhistidine and DsRed monomer fusion (pET32a); chain copies: 2; label: CyDye5-dUTP incorporated in the synthesized complementary strand; 3' TTTTT single-stranded linker to array surface; dsDNA, one strand shown. The gist of the method:
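The binding signal is fluorescence intensity per array feature (arbitrary units). Readings came from an Axon 4000B scanner after a washed, 2% BSA-blocked, double-stranded custom Agilent array had been incubated for 1 h at 25 °C with 200 nM protein and 50 µM zinc acetate. The protein was a Ni–NTA-purified transcription factor fused N-terminally to polyhistidine and DsRed, expressed in E. coli BL21-CodonPlus.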
On to “TCTCCCTCTACCTCGACGTCATCAACCTCTTCCTCTCCCTCGGAGTCACCTAGTGCAG”, for which the binding signal is 11000 fluorescence intensity (a.u.). To “TGCATGTACGATACTGGAGCTGATCCTCGCCATCATATCCCGGAGTCACCTAGTGCAG” belongs 3160 fluorescence intensity (a.u.). With “GGCCGCGTGCGTGTGTCCAAACCTTCTCCACGCATTTCCTCGGAGTCACCTAGTGCAG” the figure was 4220 fluorescence intensity (a.u.); with “TCCTCCTCGTCGTCATCTCCAACTCCCTCCCGCTCCCTTCCGGAGTCACCTAGTGCAG”, 5660 fluorescence intensity (a.u.).

For the sequence “TGCGAGGTGGTGGTGATTGCTTCGTCGGCTGTTGATTTCTCGGAGTCACCTAGTGCAG”, the binding signal is 3300 fluorescence intensity (a.u.). To “TCGGCGCCGCGCCGCGCCACGGAGGGTGTCACGAGACCGCCGGAGTCACCTAGTGCAG” belongs 4790 fluorescence intensity (a.u.); to “CCGGGAAGGGAGAGGGAGAGAGGAGTCGGGGCGAGAAGTGCGGAGTCACCTAGTGCAG”, 3500 fluorescence intensity (a.u.); to “AGCAGCGGGCTACAGATTTATAGCCAGCTGTAGCACGGATCGGAGTCACCTAGTGCAG”, 33200 fluorescence intensity (a.u.). To “GATTTTATTCGACGTGTCAGCTGACTCAGATGGTCGGTAGCGGAGTCACCTAGTGCAG” belongs 39100 fluorescence intensity (a.u.); to “TCGCTGCCCTCCCGCCCGTTGGCCGAAGGGGAAGAAGGGGCGGAGTCACCTAGTGCAG”, 36900 fluorescence intensity (a.u.); to “CTATTTGTGTCTTGTGTACTTCAACGTCTTCCTCTTATGACGGAGTCACCTAGTGCAG”, 3680 fluorescence intensity (a.u.). With “CGTCCACCGCGCCGCCGCCGCCCTCCGTCACGCGCGCGCTCGGAGTCACCTAGTGCAG” the figure was 3270 fluorescence intensity (a.u.); with “GCTTGCGCCAAAACCAAACATAGAGCAGCAATAGAGAGGACGGAGTCACCTAGTGCAG”, 3610 fluorescence intensity (a.u.).

Take “AGTGCTAGTCATCACTGTATTAGATTTAGGAATCTCTTCTCGGAGTCACCTAGTGCAG”: the binding signal is 3600 fluorescence intensity (a.u.). With “CTCATTTGAACACATGTACACTACTAATCCTCGTTCTGGACGGAGTCACCTAGTGCAG” the figure was 39200 fluorescence intensity (a.u.); with “ATGCCATTGATTCAATAGTGAATCATCGTTCTTTCTGGATCGGAGTCACCTAGTGCAG”, 3550 fluorescence intensity (a.u.). Consider “GGCCTGTCGTACAAGCCGCTTTGCTTGGGCATACAAGCAACGGAGTCACCTAGTGCAG”, for which the binding signal is 65100 fluorescence intensity (a.u.). With “TGTATGGGCCTTACGTCAGCACGGCCCAGTTGCTGGTTTTCGGAGTCACCTAGTGCAG” the figure was 17700 fluorescence intensity (a.u.); with “TCCTTGATCCTTTATTTGATATTTGTTTAGATATATAATTCGGAGTCACCTAGTGCAG”, 37900 fluorescence intensity (a.u.). To “ACAGGAGCACCATCAACAGCTGACAACTTGGCATTGGTATCGGAGTCACCTAGTGCAG” belongs 3680 fluorescence intensity (a.u.); to “AAGCTCCCCGGCCAGGCCGCCATCGGCCACGTGAGGTACTCGGAGTCACCTAGTGCAG”, 4540 fluorescence intensity (a.u.); to “CACGGGGTGGTCGCGGGTCACAGTGACGGACGGTGCACGGCGGAGTCACCTAGTGCAG”, 20200 fluorescence intensity (a.u.). With “CTAAATCCTCGGGTCCACATGTCATACTCAGCCTCTTTACCGGAGTCACCTAGTGCAG” the figure was 5460 fluorescence intensity (a.u.); with “TACGTTGAATATTACCCTCTTGATGACTTGACTAATTTTACGGAGTCACCTAGTGCAG”, 3880 fluorescence intensity (a.u.). Take “AAGGTAGAGTCAAATAGAAGCTCTATATCATGTAGACACTCGGAGTCACCTAGTGCAG”: the binding signal is 3360 fluorescence intensity (a.u.). With “GGTTGAAGTTAATACGTGCCAAATCTATAACTTTATTCCGCGGAGTCACCTAGTGCAG”, the binding signal is 3300 fluorescence intensity (a.u.). As to “TAACATCATGTCTAGTTTGTTACCCTATCAAGACTAAAACCGGAGTCACCTAGTGCAG”, the binding signal is 42600 fluorescence intensity (a.u.). To “TTGAACCAACACTATATCATACACCTAGTCACCTACTCCTCGGAGTCACCTAGTGCAG” belongs 4770 fluorescence intensity (a.u.); to “TCGCACCAAGAATTGTTCACCTACCTTCAAAGTTCCAACACGGAGTCACCTAGTGCAG”, 63300 fluorescence intensity (a.u.). As to “CTCCGCAGTCGTAGGCCCACGCGAACCATTCCGTGTGCAACGGAGTCACCTAGTGCAG”, the binding signal is 52000 fluorescence intensity (a.u.). To “CAAGACGGATTTATTAAGCCTAATTAATCTATCATTAGCGCGGAGTCACCTAGTGCAG” belongs 4110 fluorescence intensity (a.u.). With “TTAGCAAGTGCCTATGTGAGGATATAGCAATATTTCAATGCGGAGTCACCTAGTGCAG” the figure was 42200 fluorescence intensity (a.u.). Take “AATCAATCCATTAATATTTAACATGATCAGGCATTAGTCGCGGAGTCACCTAGTGCAG”: the binding signal was 3580 fluorescence intensity (a.u.). With “TCAGCGAATTGGTACGTACCCTTGTACGTGTTGACGCCATCGGAGTCACCTAGTGCAG” the figure was 3650 fluorescence intensity (a.u.). To “GCGCCGCCGGCGCCGCGGCGCGGCCGATGACCACGCCGGACGGAGTCACCTAGTGCAG” belongs 3490 fluorescence intensity (a.u.); to “CGATCTATCTTAGTTCATTCGCTGCAAATCCGACGCCTGACGGAGTCACCTAGTGCAG”, 3240 fluorescence intensity (a.u.).

With “AAAGCAACAGCAGCCCAGCACACCACAGCACAGCGCCGCTCGGAGTCACCTAGTGCAG”, the binding signal is 3180 fluorescence intensity (a.u.). With “TGAACATGCCCATTGTTACTCATTCCTAATACTATAGGAACGGAGTCACCTAGTGCAG” the figure was 42200 fluorescence intensity (a.u.); with “AACACGAAAATGAAAGGGAGGGGCTTTCCTTAGCGATTAACGGAGTCACCTAGTGCAG”, 3830 fluorescence intensity (a.u.); with “GCTACACTTAACGCTGTCCACAACTCCACATACGCGTTACCGGAGTCACCTAGTGCAG”, 3330 fluorescence intensity (a.u.). Regarding “CTTAGCCGGCTATACGCGGCTACGTTGGCTGACTTGGTAGCGGAGTCACCTAGTGCAG”, the binding signal is 4170 fluorescence intensity (a.u.). Turning to “TCCTCCATCGCCGCCTTCACCGAGTCACCGCCCGTCATCCCGGAGTCACCTAGTGCAG”, the binding signal was 3380 fluorescence intensity (a.u.).
